Results from PubChem BioAssay (Tox21).
Inconclusive results are not listed. Calls of active or inactive are those of the source. Unless noted, the call rests on the fitted dose curve; in most records, active means well fitted curve in the direction sought with a large enough effect in the repeat runs; inconclusive means weak or mixed curves; inactive means no such curve, though single readings can be large; an effect the other way counts as inactive or inconclusive.

Experiments:
[1] = qHTS assay to identify small molecule agonists of the hypoxia (HIF-1) signaling pathway - cell viability counter screen (AID 1224844; calls by dose curve; further: nearly all actives have a fitted effect of over 50% in size)
In short: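 Cells (HRE-bla ME-180, 2,000 per well) sat 5 hrs at 37C, got compound for 17 hrs, were read for CCF4-AM FRET, and were finally lysed with CellTiter-Glo for a 30 min room-temperature luminescence read.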

[2] = qHTS assay to identify small molecule agonists of H2AX (AID 1224845; active means well fitted activation curve with a large enough effect in the signal ratio in the repeat runs, not every such curve was filed as active; the % refers to the signal ratio; further: potency means the concentration at half of the fitted maximal effect)
In short: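 Wild-type CHO-K1 cells, plated overnight, exposed 3hr at 37C to 15 concentrations (0.76% DMSO final). Lysed, then HTRF anti-pH2AX (S139) cryptate and anti-H2AX-d2 antibodies, 24 hr room temperature; 665/620 nm emission read.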

[3] = qHTS assay to identify small molecule agonists of the hypoxia (HIF-1) signaling pathway (AID 1224846; active means well fitted activation curve with a large enough effect in the signal ratio in the repeat runs, not every such curve was filed as active; the % refers to the signal ratio)
In short: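 A low-serum medium (0.5% dialyzed FBS) holding 2,000 HRE-bla ME-180 cells per well is preincubated for 5 hrs, dosed with compounds by pintool, and kept a further 17 hrs at 37C, 5% CO2 before CCF4-AM FRET detection of beta-lactamase.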

[4] = qHTS assay to identify small molecule antagonists of the estrogen related receptor (ERR) signaling pathway from Tox21 library (AID 1224848); further: nearly all actives have a fitted effect of over 50% in size
In short: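 Luminescent reporter read-out (ONE-Glo) from NTP's ERR cell line after 18 h treatment at 37 C with DMSO-dissolved Tox21 compounds; cells pre-plated 6 h beforehand at 2,000 per well.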

[5] = qHTS assay to identify small molecule agonists of the estrogen related receptor (ERR) signaling pathway from Tox21 library (AID 1224849; calls by dose curve; further: nearly all actives have a fitted effect of over 15% in size)
In short: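 Screening used an NTP-provided ERR luciferase cell line. Compounds in DMSO were added 6 h after seeding and left 18 h at 37 C before a 30 min ONE-Glo step and luminescence reading.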

[6] = A CellTox Green Cytotoxicity Assay to monitor cytotoxicity in HEK293 cells - 0 hour (AID 1224869); further: nearly all actives have a fitted effect of over 50% in size
In short: (§1)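 Fluorescence intensity, read at 0, 8, 16, 24, 32 and 40 h of compound treatment, reflected dye binding to DNA of dead HEK293 cells; compounds (23 nL, DMSO) were added 5 h after plating cells with reagent.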

[7] = qHTS RealTime-Glo MT Cell Viability Assay in HepG2 cells - 40 hour (AID 1224870); further: nearly all actives have a fitted effect of over 50% in size
In short: (§2)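 HepG2 cells (600/well) mixed with RealTime-Glo MT reagent, settled 5 h at 37 C/5% CO2 before compound addition. Nonlytic NanoLuc luminescence from viable-cell prosubstrate reduction read repeatedly during 40 h treatment at 37 C.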

[8] = A CellTox Green Cytotoxicity Assay to monitor cytotoxicity in HEK293 cells - 40 hour (AID 1224871); further: nearly all actives have a fitted effect of over 45% in size; further: potency means the concentration at half of the fitted maximal effect
In short: as §1

[9] = qHTS RealTime-Glo MT Cell Viability Assay in HEK293 cells - 16 hour (AID 1224872)
In short: (§3)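 Luminescence generated by NanoLuc from substrate produced by living HEK293 cells served as the viability signal. Each value reflects the reading at its stated time point during continuous 40 h compound exposure at 37 C.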

[10] = qHTS RealTime-Glo MT Cell Viability Assay in HepG2 cells - 8 hour (AID 1224873); further: nearly all actives have a fitted effect of over 55% in size
In short: as §2

[11] = qHTS RealTime-Glo MT Cell Viability Assay in HEK293 cells - 40 hour (AID 1224874); details: RealTime-Glo luminescence; max response: active compounds read low; further: nearly all actives have a fitted effect of over 50% in size; further: potency means the concentration at half of the fitted maximal effect
In short: (§4)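 Viable HEK293 cells reduce a cell-permeant prosubstrate; the product diffuses out and is consumed by NanoLuc in the medium to give light. Compounds went in after a 5 h incubation and plates were read over the treatment course.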

[12] = A CellTox Green Cytotoxicity Assay to monitor cytotoxicity in HEK293 cells - 24 hour (AID 1224875); further: series mostly up to about 77 µM; nearly all actives have a fitted effect of over 45% in size
In short: as §1

[13] = A CellTox Green Cytotoxicity Assay to monitor cytotoxicity in HepG2 cells - 16 hour (AID 1224876); further: nearly all actives have a fitted effect of over 45% in size
In short: (§5)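 Using 1536-well format, dye-containing HepG2 suspension was seeded, allowed 5 h at 37 C/5% CO2, dosed by pintool with compounds, positive and negative controls, and imaged for fluorescence across 40 h.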

[14] = qHTS RealTime-Glo MT Cell Viability Assay in HepG2 cells - 32 hour (AID 1224877); further: nearly all actives have a fitted effect of over 55% in size
In short: (§6)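 Tox21 10K library screened in qHTS format on HepG2 cells carrying RealTime-Glo reagents. Compounds were added after a 5 h preincubation, and the luminescent signal from continuous culture was measured repeatedly during 40 h treatment.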

[15] = A CellTox Green Cytotoxicity Assay to monitor cytotoxicity in HepG2 cells - 24 hour (AID 1224878); further: nearly all actives have a fitted effect of over 45% in size
In short: as §5

[16] = A CellTox Green Cytotoxicity Assay to monitor cytotoxicity in HepG2 cells - 40 hour (AID 1224879); further: nearly all actives have a fitted effect of over 40% in size
In short: as §5

[17] = qHTS RealTime-Glo MT Cell Viability Assay in HEK293 cells - 0 hour (AID 1224880)
In short: as §4

[18] = qHTS RealTime-Glo MT Cell Viability Assay in HepG2 cells - 24 hour (AID 1224867); further: nearly all actives have a fitted effect of over 50% in size
In short: as §6

[19] = qHTS RealTime-Glo MT Cell Viability Assay in HEK293 cells - 32 hour (AID 1224868); further: nearly all actives have a fitted effect of over 50% in size; further: potency means the concentration at half of the fitted maximal effect
In short: as §3

[20] = qHTS assay to identify small molecule agonists of H2AX - cell viability counter screen (AID 1224847; calls by dose curve; further: top concentration of the series differs between compounds; nearly all actives have a fitted effect of over 30% in size)
In short: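 Wild-type CHO-K1 cells (10% FBS medium) were plated overnight at 37C, exposed to compounds at 15 concentrations for 3 hr at 37C (0.76% DMSO final), and viability was read as CellTiter-Glo luminescence after 30 min at room temperature.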
On the % scale 0 is the no-effect control and ±100 the full control effect.

c1ccc2sc(SN3CCOCC3)nc2c1
inactive: Potency [1] | Potency [2] | outcome [3] | Potency [4] | outcome [5] | outcome [6] | Potency [7] | Potency [8] | Potency [9] | outcome [10] | max response [11] 4.29% | outcome [12] | outcome [13] | Potency [14] | outcome [15] | Potency [16] | Potency [17]

O=S(=O)(O)c1cccc2ccccc12
inactive: Potency [1] | Potency [2] | outcome [3] | Potency [4] | outcome [5] | outcome [18] | Potency [19] | outcome [6] | Potency [8] | Potency [9] | outcome [10] | max response [11] 14.6% | outcome [12] | outcome [13] | Potency [14] | outcome [15] | Potency [16] | Potency [17]

CCO[Si](OCC)(OCC)c1ccccc1
inactive: Potency [1] | Potency [2] | outcome [3] | Potency [4] | outcome [18] | Potency [19] | outcome [6] | Potency [7] | Potency [8] | Potency [9] | outcome [10] | max response [11] 10.1% | outcome [12] | outcome [13] | Potency [14] | outcome [15] | Potency [17]

O=C(c1ccccc1)C1(O)CCCCC1
inactive: Potency [1] | Potency [2] | outcome [3] | outcome [20] | outcome [18] | Potency [19] | outcome [6] | Potency [8] | Potency [9] | outcome [10] | max response [11] -2.37% | outcome [12] | outcome [13] | Potency [14] | outcome [15] | Potency [16] | Potency [17]

c1ccc(CCc2ccccc2)cc1
inactive: Potency [1] | Potency [2] | outcome [3] | Potency [4] | outcome [5] | outcome [18] | Potency [7] | Potency [9] | outcome [10] | max response [11] -4.4% | Potency [14] | Potency [17]
active: Potency [8] 38900 nM

Nc1ccncc1N
inactive: Potency [1] | Potency [2] | outcome [3] | outcome [20] | Potency [19] | outcome [6] | Potency [7] | Potency [8] | Potency [9] | outcome [10] | max response [11] 13% | outcome [12] | outcome [13] | Potency [14] | outcome [15] | Potency [16] | Potency [17]

NC(=O)NC1N=C([O][Al])NC1=O (centres undefined)
inactive: Potency [1] | Potency [2] | outcome [3] | outcome [20] | outcome [18] | Potency [8] | Potency [9] | outcome [10] | max response [11] 1.53% | outcome [12] | outcome [13] | Potency [14] | outcome [15] | Potency [16] | Potency [17]

CN1C(C)(C)CC(O)CC1(C)C
inactive: Potency [1] | Potency [2] | outcome [3] | outcome [20] | outcome [18] | outcome [6] | Potency [7] | Potency [8] | Potency [9] | outcome [10] | max response [11] 2.49% | outcome [12] | outcome [13] | Potency [14] | outcome [15] | Potency [16] | Potency [17]

CC(=O)c1cnccn1
active: Potency [8] 16200 nM
inactive: Potency [1] | Potency [2] | outcome [3] | outcome [20] | outcome [18] | Potency [19] | outcome [6] | Potency [9] | outcome [10] | max response [11] 3.82% | outcome [12] | outcome [13] | Potency [14] | outcome [15] | Potency [17]

O=C(O)CNC(=O)c1ccccc1
inactive: Potency [1] | Potency [2] | outcome [3] | outcome [20] | outcome [18] | Potency [19] | outcome [6] | Potency [8] | Potency [9] | outcome [10] | max response [11] -1.85% | outcome [12] | outcome [13] | Potency [14] | outcome [15] | Potency [16] | Potency [17]

CC(C)CC(C)(N)C#N (centres undefined)
inactive: Potency [1] | Potency [2] | outcome [3] | outcome [20] | outcome [18] | Potency [19] | Potency [9] | outcome [10] | max response [11] 5.01% | outcome [12] | outcome [13] | Potency [14] | outcome [15] | Potency [16] | Potency [17]

FB(F)F
inactive: Potency [1] | Potency [2] | outcome [3] | Potency [4] | outcome [5] | outcome [18] | Potency [19] | outcome [6] | Potency [7] | Potency [8] | Potency [9] | outcome [10] | max response [11] -1.41% | outcome [12] | outcome [13] | Potency [14] | outcome [15] | Potency [16] | Potency [17]

CC12CCC(C(=O)C1=O)C2(C)C (centres undefined)
inactive: Potency [1] | Potency [2] | outcome [3] | outcome [20] | outcome [18] | Potency [19] | outcome [6] | Potency [8] | outcome [10] | max response [11] -1.01% | outcome [12] | outcome [13] | Potency [14] | outcome [15] | Potency [16] | Potency [17]

Nc1ccn([C@@H]2O[C@H](CO)[C@@H](O)C2(F)F)c(=O)n1
active: Potency [2] 982 nM | Potency [19] 1070 nM | Potency [11] 756 nM
inactive: Potency [1] | outcome [3] | outcome [20] | Potency [7] | Potency [8] | outcome [10] | outcome [12] | outcome [13] | Potency [14] | outcome [15] | Potency [17]

CCCCCCCCCCCCSC
inactive: Potency [1] | Potency [2] | outcome [3] | outcome [20] | outcome [18] | outcome [6] | Potency [8] | Potency [9] | outcome [10] | max response [11] 0.729% | outcome [12] | outcome [13] | Potency [14] | outcome [15] | Potency [17]

CC(C)(C#N)Nc1nc(Cl)nc(NC2CC2)n1
inactive: Potency [1] | Potency [2] | outcome [3] | outcome [20] | outcome [18] | Potency [7] | Potency [8] | Potency [9] | outcome [10] | max response [11] 1.79% | outcome [12] | outcome [13] | Potency [14] | outcome [15] | Potency [16] | Potency [17]
